Our source for the growth values is PubChem BioAssay (NCI).

Molecules are shown by their SMILES. Several values for one entry are separate records, joined by “and”; a condition that tells them apart may be missing. Equal values may be shown once. The panel holds about 83,000 compounds, 20% with a hit somewhere; the sample as a whole holds those more often.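 96-well plates, one dose, 48 hours. Percent growth reported; active if below 10.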 Activity calls are given as the source filed them.

Test systems include HCT-15 colon; HT29 colon; SNB-75 CNS; SNB-19 CNS; U251 CNS; PC-3 prostate; SK-MEL-5 melanoma; UACC-62 melanoma; LOX IMVI melanoma; SK-MEL-28 melanoma.
Experiment in all cases: NCI-60 one-dose screen, 48 h (100 = growth as untreated, 0 = no growth, -100 = all killed)
Holding throughout (conditions): 10 µM unless noted

On to `CCN(CC)Cc1cc2[nH]c3c4ccc(Cl)cc4ncc3c2cc1OC`, for which the growth in the assay with HCT-15 colon was 45.9% (inactive) and 16.8% (inactive); in the assay on HT29 colon it was 10.2% (inactive) and 9.65% (active); in the assay on SNB-75 CNS, 74.9% (inactive) and 84.7% (inactive); with SNB-19 CNS, 104% (inactive) and 103% (inactive); in the assay with U251 CNS, 3.79% (active) and 64.8% (inactive); in the assay with PC-3 prostate, 52.4% (inactive) and 70% (inactive). Moreover, the growth with SK-MEL-5 melanoma is -97.7% (active); in the assay with UACC-62 melanoma, 35% (inactive) and 110% (inactive); with LOX IMVI melanoma, -71.8% (active) and -38.7% (active); in the assay with SK-MEL-28 melanoma it was -90% (active) and 115% (inactive).

`CS(=O)(=O)c1nsc(N)n1`: the growth in the assay with HCT-15 colon is 107% (inactive); in the assay on HT29 colon, 101% (inactive); in the assay with SNB-75 CNS it was 93.2% (inactive); with SNB-19 CNS, 98.5% (inactive); with U251 CNS, 102% (inactive); in the assay with PC-3 prostate, 98% (inactive). For the same molecule, the growth was 102% (inactive) with SK-MEL-5 melanoma, 102% (inactive) in the assay on UACC-62 melanoma, 98.2% (inactive) in the assay on LOX IMVI melanoma and 109% (inactive) with SK-MEL-28 melanoma.

Consider `C=CCN1C(=O)c2ccccc2C1=O`, for which the growth was 109% (inactive) with HCT-15 colon; 122% (inactive) in the assay on HT29 colon; 95.9% (inactive) in the assay on SNB-75 CNS; 98.1% (inactive) with SNB-19 CNS; 101% (inactive) in the assay with U251 CNS; 96.6% (inactive) in the assay with PC-3 prostate. Besides, the growth in the assay with SK-MEL-5 melanoma was 101% (inactive); in the assay with UACC-62 melanoma, 90.8% (inactive); in the assay with LOX IMVI melanoma, 94.7% (inactive); with SK-MEL-28 melanoma it was 108% (inactive).

Regarding `O=C(O)c1cccc(Br)c1`, the growth in the assay on HCT-15 colon is 108% (inactive) and 102% (inactive); with HT29 colon it was 101% (inactive) and 94.4% (inactive); with SNB-75 CNS, 91.5% (inactive) and 99.7% (inactive); in the assay with SNB-19 CNS, 108% (inactive) and 105% (inactive); with U251 CNS it was 103% (inactive) and 90.7% (inactive); in the assay with PC-3 prostate, 95% (inactive) and 97.6% (inactive). Further, the growth was 104% (inactive) and 109% (inactive) in the assay on SK-MEL-5 melanoma; 103% (inactive) and 102% (inactive) in the assay with UACC-62 melanoma; 95.8% (inactive) and 99.3% (inactive) with LOX IMVI melanoma; 112% (inactive) and 115% (inactive) with SK-MEL-28 melanoma.

With `O=C(O)C(Cc1ccc(OS(=O)(=O)Cc2ccccc2)cc1)NS(=O)(=O)Cc1ccccc1` (stereo not given), the growth in the assay with HCT-15 colon was 99.5% (inactive) and 108% (inactive); with HT29 colon, 101% (inactive) and 119% (inactive); in the assay on SNB-75 CNS, 85.7% (inactive) and 94.9% (inactive); in the assay with SNB-19 CNS, 96.6% (inactive) and 105% (inactive); in the assay on U251 CNS it was 104% (inactive); in the assay with PC-3 prostate, 123% (inactive) and 101% (inactive). Also, the growth was 97.5% (inactive) and 108% (inactive) with SK-MEL-5 melanoma; 108% (inactive) and 97.9% (inactive) with UACC-62 melanoma; 98% (inactive) with LOX IMVI melanoma; 108% (inactive) and 116% (inactive) in the assay with SK-MEL-28 melanoma.

Turning to `CC(=O)C[n+]1ccccc1Sc1ccc(Cl)cc1`, the growth is 93.3% (inactive) in the assay with HCT-15 colon; 108% (inactive) with HT29 colon; 66.1% (inactive) in the assay with SNB-75 CNS; 88.7% (inactive) in the assay on SNB-19 CNS; 73% (inactive) in the assay with U251 CNS; 58.3% (inactive) with PC-3 prostate. Besides, the growth in the assay on SK-MEL-5 melanoma was 90.3% (inactive); in the assay on UACC-62 melanoma, 84.6% (inactive); with LOX IMVI melanoma, 27.6% (inactive); with SK-MEL-28 melanoma, 100% (inactive).

Regarding `COc1cc(C2c3cc4c(cc3C(OC(=O)C[n+]3ccccc3)C3COC(=O)C23)OCO4)cc(OC)c1OC` (stereo not given), the growth with HCT-15 colon is 4.19% (active); with HT29 colon it was 4.68% (active); with SNB-75 CNS, 48.3% (inactive); in the assay on SNB-19 CNS, 27.5% (inactive); with U251 CNS, 2.86% (active); in the assay on PC-3 prostate, 35% (inactive). The growth in the assay with SK-MEL-5 melanoma is -32.5% (active); with UACC-62 melanoma it was 15.9% (inactive); in the assay with LOX IMVI melanoma, 12.7% (inactive); in the assay with SK-MEL-28 melanoma, 61.6% (inactive).

`COC1C(OC(N)=O)C(O)C(Oc2ccc3c(O)c(NC(=O)c4ccc(O)c(CC=C(C)C)c4)c(=O)oc3c2C)OC1(C)C` (stereo not given): the growth was 23.6% (inactive) and 96% (inactive) in the assay with HCT-15 colon; 105% (inactive) and 110% (inactive) in the assay on HT29 colon; 28.8% (inactive) and 77.2% (inactive) with SNB-75 CNS; 101% (inactive) and 92.7% (inactive) in the assay on SNB-19 CNS; 42.5% (inactive) and 101% (inactive) in the assay on U251 CNS; 90.6% (inactive) and 93.8% (inactive) in the assay on PC-3 prostate. The growth in the assay with SK-MEL-5 melanoma was 103% (inactive) and 98.2% (inactive); in the assay on UACC-62 melanoma, 103% (inactive) and 97.9% (inactive); in the assay with LOX IMVI melanoma, 99.7% (inactive) and 98.4% (inactive); in the assay with SK-MEL-28 melanoma it was 108% (inactive).

As to `O=C1c2cccnc2-c2ncccc21`, the growth was 111% [100 µM] (inactive) in the assay with HCT-15 colon; 106% [100 µM] (inactive) in the assay with HT29 colon; 93.8% [100 µM] (inactive) in the assay with SNB-75 CNS; 102% [100 µM] (inactive) in the assay with SNB-19 CNS; 100% [100 µM] (inactive) with U251 CNS; 96.4% [100 µM] (inactive) with PC-3 prostate. Also, the growth with SK-MEL-5 melanoma was 103% [100 µM] (inactive); in the assay with UACC-62 melanoma it was 102% [100 µM] (inactive); in the assay on LOX IMVI melanoma, 99.7% [100 µM] (inactive); with SK-MEL-28 melanoma, 119% [100 µM] (inactive).

For the molecule `C/C(CC(C)C)=N/NC(N)=S`, the growth in the assay with HCT-15 colon was 79.4% (inactive); in the assay on HT29 colon, 56.1% (inactive); in the assay on SNB-75 CNS, 99.3% (inactive); in the assay on SNB-19 CNS, 107% (inactive); in the assay on U251 CNS, 79.3% (inactive); in the assay with PC-3 prostate, 93.4% (inactive). Besides, the growth in the assay on SK-MEL-5 melanoma is 99.5% (inactive); with UACC-62 melanoma, 105% (inactive); in the assay with LOX IMVI melanoma, 95.4% (inactive); with SK-MEL-28 melanoma it was 106% (inactive).
